# Laboratory results published in paper PMC8384837, “Expanding the binding specificity for RNA recognition by a PUF domain”.
# Positions count from the first letter of the chain named.
# Assays:
# Assay in all cases: yeast three-hybrid, YBZ-1, SC-Leu-His + 0.5 mM 3-AT, 4 days
# Details in all cases: tags: N-Gal4 AD-HA kept; label: inside an RPR1-promoter hybrid RNA with tandem MS2 sites; ssRNA
# PUM1 PUF domain R5-KPV = PUM1 PUF domain R5-KPV (Homo sapiens, UniProt Q14671 828-1176, C1007K;R1008P;Q1011V)
# In short: (§1)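 A centromeric plasmid in strain YBZ-1 co-expressed Pumilio-1 PUF domain libraries, randomized at the three base-contacting residues of each repeat, with matching RNA elements; the strain carries a LexA–MS2 coat fusion and a HIS3 reporter. After four days on SC-Leu (input) or SC-Leu-His + 0.5 mM 3-AT (selection), the repeat regions were PCR-amplified and Illumina-sequenced. The interaction score is the log change in variant frequency from input to selection, using log2 and a pseudocount of 1 where absent.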
# PUM1 PUF domain R5-RKG = PUM1 PUF domain R5-RKG (Homo sapiens, UniProt Q14671 828-1176, C1007R;R1008K;Q1011G)
# In short: as §1
# PUM1 PUF domain R5-SRK = PUM1 PUF domain R5-SRK (Homo sapiens, UniProt Q14671 828-1176, C1007S;Q1011K)
# In short: as §1
# PUM1 PUF domain R5-LHP = PUM1 PUF domain R5-LHP (Homo sapiens, UniProt Q14671 828-1176, C1007L;R1008H;Q1011P)
# In short: as §1
# PUM1 PUF domain R6-CFR = target: T1, PUM1 PUF domain R6-CFR (Homo sapiens, UniProt Q14671 828-1176, N1043C;Y1044F;Q1047R)
# T1 sequence: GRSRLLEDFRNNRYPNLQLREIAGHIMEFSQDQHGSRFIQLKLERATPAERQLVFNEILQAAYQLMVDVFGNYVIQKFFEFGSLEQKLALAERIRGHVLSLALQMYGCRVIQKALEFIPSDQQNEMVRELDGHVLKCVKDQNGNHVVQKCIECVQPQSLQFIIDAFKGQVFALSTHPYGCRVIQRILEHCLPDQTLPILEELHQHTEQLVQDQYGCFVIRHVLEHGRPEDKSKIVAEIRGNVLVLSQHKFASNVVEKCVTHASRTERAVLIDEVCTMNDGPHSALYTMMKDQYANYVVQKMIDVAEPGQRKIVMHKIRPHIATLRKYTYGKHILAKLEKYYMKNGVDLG
# In short: as §1
# PUM1 PUF domain R7-KYN = PUM1 PUF domain R7-KYN (Homo sapiens, UniProt Q14671 828-1176, S1079K;N1080Y;E1083N)
# In short: as §1
# PUM1 PUF domain R4-DWR = PUM1 PUF domain R4-DWR (Homo sapiens, UniProt Q14671 828-1176, N971D;H972W;Q975R)
# In short: as §1
# PUM1 PUF domain R6-LFG = target: T2, PUM1 PUF domain R6-LFG (Homo sapiens, UniProt Q14671 828-1176, N1043L;Y1044F;Q1047G)
# T2 sequence: T1 sequence with C216L, R220G
# In short: as §1
# PUM1 PUF domain R7-LSS = PUM1 PUF domain R7-LSS (Homo sapiens, UniProt Q14671 828-1176, S1079L;N1080S;E1083S)
# In short: as §1
# PUM1 PUF domain R3-WFS = PUM1 PUF domain R3-WFS (Homo sapiens, UniProt Q14671 828-1176, C935W;R936F;Q939S)
# In short: as §1
# PUM1 PUF domain R3-GRT = PUM1 PUF domain R3-GRT (Homo sapiens, UniProt Q14671 828-1176, C935G;Q939T)
# In short: as §1
sequence,measurement,setting,value
GGCUAGAACUAGUGGAUCCCCCGGCGCCCGGCGGCUCGAGCCCGGGUAAGUGUUAAUAGUCUGCAUGCCGCCGGGCGCCAUGCCUGCAGGUCGACUCUAGAAAACAUG,binding signal,PUM1 PUF domain R5-KPV,1.4 log2 enrichment (interaction score)
same,binding signal,PUM1 PUF domain R5-RKG,2.88 log2 enrichment (interaction score)
same,binding signal,PUM1 PUF domain R5-SRK,5.28 log2 enrichment (interaction score)
same,binding signal,PUM1 PUF domain R5-LHP,3.09 log2 enrichment (interaction score)
GGCUAGAACUAGUGGAUCCCCCGGCGCCCGGCGGCUCGAGCCCGGGUAAGUGCAAAUAGUCUGCAUGCCGCCGGGCGCCAUGCCUGCAGGUCGACUCUAGAAAACAUG,binding signal,PUM1 PUF domain R6-CFR,6.28 log2 enrichment (interaction score)
GGCUAGAACUAGUGGAUCCCCCGGCGCCCGGCGGCUCGAGCCCGGGUAAGUCUAAAUAGUCUGCAUGCCGCCGGGCGCCAUGCCUGCAGGUCGACUCUAGAAAACAUG,binding signal,PUM1 PUF domain R7-KYN,3.09 log2 enrichment (interaction score)
GGCUAGAACUAGUGGAUCCCCCGGCGCCCGGCGGCUCGAGCCCGGGUAAGUGUAUAUAGUCUGCAUGCCGCCGGGCGCCAUGCCUGCAGGUCGACUCUAGAAAACAUG,binding signal,PUM1 PUF domain R4-DWR,5.3 log2 enrichment (interaction score)
GGCUAGAACUAGUGGAUCCCCCGGCGCCCGGCGGCUCGAGCCCGGGUAAGUGUCAAUAGUCUGCAUGCCGCCGGGCGCCAUGCCUGCAGGUCGACUCUAGAAAACAUG,binding signal,PUM1 PUF domain R5-KPV,3.85 log2 enrichment (interaction score)
same,binding signal,PUM1 PUF domain R5-RKG,2 log2 enrichment (interaction score)
same,binding signal,PUM1 PUF domain R5-SRK,2.72 log2 enrichment (interaction score)
GGCUAGAACUAGUGGAUCCCCCGGCGCCCGGCGGCUCGAGCCCGGGUAAGUGAAAAUAGUCUGCAUGCCGCCGGGCGCCAUGCCUGCAGGUCGACUCUAGAAAACAUG,binding signal,PUM1 PUF domain R6-CFR,4.42 log2 enrichment (interaction score)
same,binding signal,PUM1 PUF domain R6-LFG,5.7 log2 enrichment (interaction score)
GGCUAGAACUAGUGGAUCCCCCGGCGCCCGGCGGCUCGAGCCCGGGUAAGUUUAAAUAGUCUGCAUGCCGCCGGGCGCCAUGCCUGCAGGUCGACUCUAGAAAACAUG,binding signal,PUM1 PUF domain R7-LSS,2.47 log2 enrichment (interaction score)
GGCUAGAACUAGUGGAUCCCCCGGCGCCCGGCGGCUCGAGCCCGGGUAAGUGUAAUUAGUCUGCAUGCCGCCGGGCGCCAUGCCUGCAGGUCGACUCUAGAAAACAUG,binding signal,PUM1 PUF domain R3-WFS,2.63 log2 enrichment (interaction score)
same,binding signal,PUM1 PUF domain R3-GRT,1.63 log2 enrichment (interaction score)
